# Experimental data from PubChem BioAssay.
# The source made the active and inactive calls. Rule as the data show it, unless noted: active = inhibition above about 44%; inactive = the rest.
# Legend:
# [1] = StAR promoter reporter inhibitors, counter-screen for LRH-1 inverse agonist project, cell-based, luminescence, high throughput (AID 651611; in the data active = inhibition above about 28%); conditions: StAR promoter luciferase reporter counterscreen, at 3.6 µM, active compounds read high
# [2] = biological target: Nuclear receptor subfamily 5 group A member 2 (Homo sapiens) (UniProt O00482); test: LRH-1 (NR5A2) inverse agonists, retest, confirmation, cell-based, luminescence (AID 651613; in the data active = inhibition above about 42%;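 also: HEK293T cells co-transfected with LRH-1 and StAR promoter luciferase reporter; 0% = vehicle wells and 100% = parental cells lacking receptor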); conditions: cell-based LRH-1 luciferase reporter, inverse agonism; at 3.6 µM; active compounds read high
# [3] = biological target: Steroidogenic factor 1 (Homo sapiens) (UniProt Q13285); test: SF1 (NR5A1) inverse agonists, counter-screen for LRH-1 inverse agonist project, cell-based, luminescence, high throughput (AID 651614); conditions: cell-based SF1 luciferase reporter, at 3.6 µM, active compounds read high;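 also: cells cotransfected with StAR promoter reporter and SF1 expression vector; 0% = vehicle on cells with receptor and 100% = vehicle on cells lacking receptor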
# [4] = VP16 transactivation reporter inhibitors, counter-screen for LRH-1 inverse agonist project, cell-based, luminescence, high throughput (AID 651615; in the data active = inhibition above about 33%); conditions: Gal4-VP16 luciferase reporter cells, at 3.6 µM, active compounds read high
# [5] = system: transactivating tegument protein VP16 (Human herpesvirus 1); test: VP16 transactivation reporter inhibitors, counter-screen for SRC2 inhibitor project, cell-based, luminescence, single concentration (AID 652007; in the data active = inhibition above about 36%); conditions: cell-based VP16 transactivation luciferase reporter, at 8.9 µM, active compounds read high
# [6] = biological target: Nuclear receptor coactivator 2 (Homo sapiens) (UniProt Q15596); test: SRC2 coactivator transcriptional activity inhibitors, confirmation, cell-based, luminescence, HEK293, triplicate (AID 652008;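 active = mean inhibition above 46.5%, the solvent-only control mean plus 3 SD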;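 also: 0% = DMSO-treated cells and 100% = Gossypol at 36 µM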); conditions: HEK293 GAL4-SRC2 luciferase reporter, at 8.9 µM, active compounds read high
# Sequence of Nuclear receptor coactivator 2 (Homo sapiens) (Q15596 whole entry, looked up, the tested form may be a part): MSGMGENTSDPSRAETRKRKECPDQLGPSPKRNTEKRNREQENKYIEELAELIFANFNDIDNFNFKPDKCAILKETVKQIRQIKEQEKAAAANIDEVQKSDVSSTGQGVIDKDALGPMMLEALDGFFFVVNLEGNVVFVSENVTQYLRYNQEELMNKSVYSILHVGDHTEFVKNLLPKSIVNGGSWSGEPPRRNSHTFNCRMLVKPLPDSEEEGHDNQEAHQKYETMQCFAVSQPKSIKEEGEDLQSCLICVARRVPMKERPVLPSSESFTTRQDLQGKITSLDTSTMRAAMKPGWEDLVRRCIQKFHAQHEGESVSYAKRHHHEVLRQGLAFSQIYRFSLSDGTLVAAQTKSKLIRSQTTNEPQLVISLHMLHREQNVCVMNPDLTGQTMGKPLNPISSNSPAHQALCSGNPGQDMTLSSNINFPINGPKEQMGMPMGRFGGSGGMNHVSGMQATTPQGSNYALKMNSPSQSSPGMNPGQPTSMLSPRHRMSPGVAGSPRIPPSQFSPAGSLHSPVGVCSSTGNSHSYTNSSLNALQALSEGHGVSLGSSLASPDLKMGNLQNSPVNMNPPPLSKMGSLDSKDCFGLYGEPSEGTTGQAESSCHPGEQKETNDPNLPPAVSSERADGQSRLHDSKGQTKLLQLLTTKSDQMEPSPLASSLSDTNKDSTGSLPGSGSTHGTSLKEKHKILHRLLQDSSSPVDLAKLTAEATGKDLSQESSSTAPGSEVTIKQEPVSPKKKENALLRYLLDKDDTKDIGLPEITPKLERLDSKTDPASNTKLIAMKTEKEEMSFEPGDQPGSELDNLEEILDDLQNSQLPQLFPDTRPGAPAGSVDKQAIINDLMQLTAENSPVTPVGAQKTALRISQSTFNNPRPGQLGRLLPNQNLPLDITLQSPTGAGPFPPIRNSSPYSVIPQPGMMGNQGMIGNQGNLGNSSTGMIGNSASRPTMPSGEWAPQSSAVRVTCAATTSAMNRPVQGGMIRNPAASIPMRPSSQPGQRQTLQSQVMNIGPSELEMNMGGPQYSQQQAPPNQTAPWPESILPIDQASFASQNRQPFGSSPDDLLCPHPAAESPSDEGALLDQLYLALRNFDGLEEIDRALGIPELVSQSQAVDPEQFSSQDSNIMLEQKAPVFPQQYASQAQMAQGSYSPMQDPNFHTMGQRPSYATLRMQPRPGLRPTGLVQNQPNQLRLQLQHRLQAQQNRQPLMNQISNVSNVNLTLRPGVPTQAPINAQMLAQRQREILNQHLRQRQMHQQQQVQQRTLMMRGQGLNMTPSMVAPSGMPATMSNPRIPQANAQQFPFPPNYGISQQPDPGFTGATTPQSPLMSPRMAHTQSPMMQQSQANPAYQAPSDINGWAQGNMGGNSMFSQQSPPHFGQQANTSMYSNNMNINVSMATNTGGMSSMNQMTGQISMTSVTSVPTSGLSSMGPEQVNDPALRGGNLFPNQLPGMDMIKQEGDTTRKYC
# Sequence of Nuclear receptor subfamily 5 group A member 2 (Homo sapiens) (O00482 whole entry, looked up): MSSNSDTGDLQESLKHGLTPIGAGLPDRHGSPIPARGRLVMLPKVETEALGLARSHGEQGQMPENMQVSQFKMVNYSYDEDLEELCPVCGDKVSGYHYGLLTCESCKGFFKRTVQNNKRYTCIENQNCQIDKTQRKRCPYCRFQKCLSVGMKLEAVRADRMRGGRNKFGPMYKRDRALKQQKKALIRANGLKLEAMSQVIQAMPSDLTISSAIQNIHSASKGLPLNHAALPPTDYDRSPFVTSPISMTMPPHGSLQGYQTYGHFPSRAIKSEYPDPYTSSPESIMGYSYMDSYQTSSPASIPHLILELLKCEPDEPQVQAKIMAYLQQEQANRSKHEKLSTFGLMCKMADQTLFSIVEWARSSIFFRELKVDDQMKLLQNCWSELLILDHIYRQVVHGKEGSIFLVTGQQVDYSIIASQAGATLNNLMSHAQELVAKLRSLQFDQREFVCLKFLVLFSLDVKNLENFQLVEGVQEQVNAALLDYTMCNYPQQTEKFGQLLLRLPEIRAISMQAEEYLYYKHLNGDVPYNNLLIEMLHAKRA
# Sequence of Steroidogenic factor 1 (Homo sapiens) (Q13285 whole entry, looked up, the tested form may be a part): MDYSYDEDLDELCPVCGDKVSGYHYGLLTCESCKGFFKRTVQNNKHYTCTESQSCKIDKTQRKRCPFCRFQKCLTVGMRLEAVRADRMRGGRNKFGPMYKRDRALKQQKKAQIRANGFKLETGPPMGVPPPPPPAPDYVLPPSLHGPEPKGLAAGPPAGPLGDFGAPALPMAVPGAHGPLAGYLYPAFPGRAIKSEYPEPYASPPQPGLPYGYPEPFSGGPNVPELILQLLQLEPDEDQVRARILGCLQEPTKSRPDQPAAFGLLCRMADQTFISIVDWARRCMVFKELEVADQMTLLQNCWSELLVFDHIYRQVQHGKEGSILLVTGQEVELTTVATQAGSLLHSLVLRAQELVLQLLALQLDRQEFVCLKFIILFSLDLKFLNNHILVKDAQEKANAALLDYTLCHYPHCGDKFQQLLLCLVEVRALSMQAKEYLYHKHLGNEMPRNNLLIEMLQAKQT
SMILES,inhibition [1],inhibition [2],inhibition [3],inhibition [4],inhibition [5],inhibition [6]
Cc1cc(C)n2c(Nc3ccc4c(c3)OCCO4)c(-c3cc4ccccc4o3)nc2n1,-27.7% (inactive),-26.8% (inactive),-6.96% (inactive),0.38% (inactive),-60.9% (inactive),-12.5% (inactive)
CCOC(=O)N1CCc2cc(OC)c(OC)c3c2c1cc1cc(OC)c(OC)cc13,60.1% (active),70.3% (active),67.3% (active),-28.7% (inactive),,
CCCCCCCCCC[n+]1cccc2c3ccccc3ccc21,83.3% (active),110% (active),96.1% (active),95.9% (active),48.9% (active),58.6% (active)
Cc1ccc(S(=O)(=O)NCc2ccncc2)cc1,5.31% (inactive),54.7% (active),43% (active),48.7% (active),,
CCC(=O)N1CCN(c2cc(NCC3CCCO3)c(F)cc2[N+](=O)[O-])CC1 (stereo not given),9.58% (inactive),43.8% (active),50.7% (active),0.55% (inactive),,
CCc1c(O)nc(SCC(=O)Nc2ccc(OC)cc2)n(C2CCCCC2)c1=O,13.3% (inactive),55.5% (active),51.4% (active),5.01% (inactive),,
CCN(CC)C1Oc2cc3c(cc2C(c2cc(OC)c(OC)c(OC)c2)C1C)OCO3 (stereo not given),31.5% (active),18.4% (inactive),29.8% (inactive),25.9% (inactive),,
CC(=O)Nc1cc(-c2cccc(N)c2)cn2c(-c3ccc(C(C)=O)cc3)cnc12,19.6% (inactive),33.4% (inactive),36.5% (inactive),-13.4% (inactive),,
O=C(CSc1nc2ccc(F)cc2c(=O)n1-c1ccccc1)Nc1ccc2c(c1)CCC2,-3.68% (inactive),43.3% (active),47.9% (active),-3.99% (inactive),,
COc1ccc(-c2cc(-c3ccc(O)cc3)nc(N)c2C#N)cc1,27.8% (active),58.3% (active),49% (active),-19.5% (inactive),,
CC1C/C(=C\c2cccnc2)C(=O)/C(=C/c2cccnc2)C1 (stereo not given),61.9% (active),100% (active),95.6% (active),91.5% (active),98% (active),93.9% (active)
O=C(NCc1cccnc1)c1cccc2c1C(=O)N(C1CCCCC1)C2,12.8% (inactive),48.5% (active),51.5% (active),-8.24% (inactive),,
O=C(Nc1cccc(NC(=O)c2ccccc2Cl)c1)c1ccc([N+](=O)[O-])o1,33.1% (active),58.8% (active),66.8% (active),-5.43% (inactive),,
O=C(Nc1ccc([N+](=O)[O-])cc1)c1cccc([N+](=O)[O-])c1,8.52% (inactive),65.6% (active),64.5% (active),-15.3% (inactive),,
Cc1ccsc1CNc1ncnc2ccc(-c3c(C)noc3C)cc12,54.5% (active),37.9% (inactive),28.7% (inactive),-142% (inactive),,
Cc1nnsc1C(=O)NC1CCCc2c1cnn2-c1ccc(C(C)(C)C)cc1 (stereo not given),29.2% (active),50.7% (active),63.2% (active),50.6% (active),13.8% (inactive),31.2% (inactive)
Cc1onc(-c2c(F)cccc2Cl)c1C(=O)Nc1cccc2nsnc12,8.33% (inactive),52.1% (active),49.8% (active),27.2% (inactive),,
COc1ccc(Cc2c(-c3cccc(Cl)c3)nc3cc(C)c(Br)c(C)n23)c(C)c1,3.35% (inactive),41.3% (active),36.9% (inactive),-4.66% (inactive),,
O=C(O)/C=C/C(=O)Nc1ccccc1SC(F)(F)C(F)(F)C(F)(F)F,20.1% (inactive),54.8% (active),45.5% (active),6.88% (inactive),,
O=C(Nc1cccnc1)c1ccc([N+](=O)[O-])s1,25.4% (inactive),43.8% (active),51% (active),11.1% (inactive),,
CCNC(=S)N1CCN(c2nc(CC)nc3sc4c(c23)CCCC4)CC1,1.42% (inactive),48.3% (active),37.6% (inactive),5.39% (inactive),,
Cn1ncc(Cl)c1C(=O)NCc1ccc2c(c1)OCO2,-2.54% (inactive),45.4% (active),50.1% (active),15.7% (inactive),,
CSCc1c(C(=O)Nc2ccccc2N2CCOCC2)oc2ccccc12,7.6% (inactive),65.9% (active),62.5% (active),14.2% (inactive),,
Cc1ccc(C)c(NC(=O)CSc2nc3[nH]ncc3c(=O)[nH]2)c1,6.04% (inactive),58.1% (active),56% (active),7.57% (inactive),,

SMILES,inhibition [1],inhibition [2],inhibition [3],inhibition [4],inhibition [5],inhibition [6]
Cc1cc(S(=O)(=O)NCc2ccncc2)c(C)cc1Br,-10.6% (inactive),39% (inactive),38.6% (inactive),41.4% (active),,
Cc1cccc(CSC(Nc2ccc(F)cc2)=C(C#N)C#N)c1,-5.34% (inactive),35% (inactive),29.4% (inactive),17.7% (inactive),,
CCOc1ccc(NC(=O)CSc2nc(O)c(C)c(=O)n2-c2ccc(F)cc2)cc1,5.33% (inactive),60.6% (active),50.6% (active),-14.2% (inactive),,
O=C(C(=Cc1ccccc1)CN1CCCCC1)c1ccccc1,36.4% (active),66.8% (active),75.1% (active),82.8% (active),,
CCN(Cc1ccccc1)c1ccc(/C=N/N2CCOCC2)cc1,-41.2% (inactive),26% (inactive),34.2% (inactive),-9.02% (inactive),,
COc1cccc(C2c3cc4c(cc3OC(N3CCCC3)C2C)OCO4)c1O (stereo not given),55% (active),64% (active),73.2% (active),21.9% (inactive),,
Cn1cnc([N+](=O)[O-])c1Oc1ccc2ccccc2c1,38.9% (active),55.3% (active),54.8% (active),10.8% (inactive),11.9% (inactive),19.6% (inactive)
O=C(CCl)Nc1cc2[nH]c(=O)[nH]c2cc1Br,71.3% (active),78.6% (active),79.1% (active),2.89% (inactive),76.5% (active),74.7% (active)
O=C(NCCOc1cccnc1)c1ccc(OC2CCN(Cc3ccccn3)CC2)cc1,90.8% (active),105% (active),97.6% (active),87.7% (active),15.9% (inactive),56.5% (active)
CC1=C(CO)C(=O)OC([C@@H](C)C2CC[C@H]3C4C[C@H]5O[C@]56[C@@H](O)C=CC(=O)[C@]6(C)C4CC[C@]23C)C1 (stereo not given in full),67.7% (active),66.2% (active),79.8% (active),79.6% (active),53.8% (active),41.6% (inactive)
COc1ccc(CCNc2ncnc3sc(C)cc23)cc1OC,35.5% (active),90.1% (active),57.7% (active),57.9% (active),16.6% (inactive),25.8% (inactive)
O=C(CCCc1ccccc1)c1ccc2c(c1)OCCO2,62.5% (active),7.99% (inactive),55.9% (active),26.2% (inactive),54.7% (active),73.9% (active)
Cc1scc(C(=O)N/N=C/c2ccc([N+](=O)[O-])o2)c1C,42.8% (active),76.3% (active),73.5% (active),25.1% (inactive),62.4% (active),68% (active)
O=C1/C(=C\c2ccccc2)CN(C(=O)CCN2CCCCC2)C/C1=C/c1ccccc1,56.7% (active),84.7% (active),84.8% (active),73.7% (active),85.7% (active),-4.61% (inactive)
CC(=O)NC(c1cccc([N+](=O)[O-])c1)c1ccc2cccnc2c1O (stereo not given),85.6% (active),100% (active),91.2% (active),83.9% (active),0.91% (inactive),31.1% (inactive)
CCC(C(=O)NCc1ccccc1)n1c(CSCCOc2ccccc2)nc2ccccc21 (stereo not given),21.1% (inactive),21.6% (inactive),25.1% (inactive),29% (inactive),19.5% (inactive),78.3% (active)
Cc1ccc(-c2nc(NC(=O)c3nn(C)cc3[N+](=O)[O-])sc2C)cc1,18.9% (inactive),21.2% (inactive),32.2% (inactive),-0.37% (inactive),35.3% (inactive),50.5% (active)
O=C(CSc1ncccc1C(=O)O)Nc1ccc2c(c1)OCCO2,4.26% (inactive),11.1% (inactive),16.6% (inactive),0.17% (inactive),-2.25% (inactive),-11.1% (inactive)
COc1ccc(C)cc1NS(=O)(=O)c1ccc(-c2cnc(C3CC3)o2)cc1,41.5% (active),41.9% (active),58% (active),54.5% (active),6.98% (inactive),34.7% (inactive)
O=C(CCl)N1CCN(S(=O)(=O)Cc2ccccc2)CC1,25.3% (inactive),52.9% (active),47.5% (active),15.9% (inactive),12.1% (inactive),46.2% (inactive)
Cc1cc(C)c(C#N)c(Sc2nc(C)c([N+](=O)[O-])c(C)c2C#N)n1,3.51% (inactive),10.9% (inactive),9.59% (inactive),20.6% (inactive),12.9% (inactive),25.4% (inactive)
N#Cc1cccc(C=C(C(=O)c2ccccc2)c2ccccc2)c1,18.6% (inactive),28.9% (inactive),36.9% (inactive),32.6% (active),23% (inactive),62.2% (active)
CC1CCC/C=C/C(=O)c2c(O)cc(O)cc2CC(=O)O1 (stereo not given),8.63% (inactive),35.8% (inactive),12.9% (inactive),29.1% (inactive),19.4% (inactive),33.2% (inactive)
